Results on 21 compounds are retold here after PubChem BioAssay (NCI).

Compounds without any hit were thinned out: in the full panel of roughly 83,000, 20% have a hit.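 Percent growth is the endpoint: 0 to 100 indicates growth inhibition (40 means 60% inhibition), 0 means no net growth, and negative values indicate cell death.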 Values without a mark were called inactive. Activity calls are given as the source filed them. The calls were made as follows: active = growth percent below 10; inactive = the rest.

Holding throughout (test): NCI-60 one-dose screen, 48 h (100 = growth as untreated, 0 = no growth, -100 = all killed)
Details in all cases: 10 µM unless noted

Experiment [1] has as its system HCT-15 colon.
Experiment [2] relates to HT29 colon.
Experiment [3] deals with SNB-75 CNS.
Experiment [4] has as its system SNB-19 CNS.
The subject of experiment [5] is U251 CNS.
Experiment [6] relates to PC-3 prostate.
Experiment [7] deals with SK-MEL-5 melanoma.
The subject of experiment [8] is UACC-62 melanoma.
The subject of experiment [9] is LOX IMVI melanoma.
The test system of experiment [10] is SK-MEL-28 melanoma.

Regarding `COc1cc2oc(-c3ccc(O)cc3)cc(=O)c2c(O)c1-c1c(OC)cc(O)c2c(=O)cc(-c3ccc(O)cc3)oc12`, the growth in experiment [1] is 30.4%; in [2] it was 12.1%; in experiment [3], -2.61% (active); in experiment [4], 17.8%; in experiment [5], 19.2%; in [6] it was 72.3%. Besides, the growth was -49.5% (active) in experiment [7], -26.3% (active) in experiment [8], 18.2% in experiment [9] and 18.3% in experiment [10].
As for `COc1ccc(-c2[nH]c3ccc(OC)cc3c2/C=C(\C#N)S(=O)(=O)c2ccccc2)cc1`, the growth in [1] was 22.6%; in [2], 13.2%; in experiment [3], 8.92% (active); in [4], 31.1%; in experiment [5], 24.8%; in experiment [6], 24.8%. Also, the growth was -25.5% (active) in [7], 22% in experiment [8], 36.4% in experiment [9] and 43.2% in experiment [10].
As for `Cc1ccc(-c2nc(N3CCN(C(=O)c4ccc(OC(F)(F)F)cc4)CC3)c3ccccc3n2)cc1`, the growth in [1] is 72.8%; in experiment [2] it was 88.9%; in experiment [3], 76.2%; in experiment [4], 88.4%; in experiment [5] it was 86.1%; in experiment [6], 63.9%. For the same compound, the growth in experiment [7] is 81.5%; in experiment [8], 75.4%; in experiment [9], 89.4%; in experiment [10], 101%.
As to `O=C(Nc1ccc(Cl)cc1F)c1ccccc1O`, the growth was 42.7% in experiment [1]; 96.4% in [2]; 36.4% in experiment [3]; 45.8% in experiment [4]; 34.6% in [5]; 59.6% in experiment [6]. Further, the growth is -47.5% (active) in experiment [7], 9.27% (active) in experiment [8], 28.2% in [9] and 29.9% in [10].
For the compound `NCCCNc1nc2ccccc2c2c(=O)c3cc(C(F)(F)F)ccc3sc12`, the growth in experiment [1] was -55.7% (active); in experiment [2] it was -23.4% (active); in [3], 60.1%; in [4], 30.4%; in [5], -55.7% (active); in experiment [6], 37.3%. Further, the growth in experiment [7] was 45.8%; in [8], 95.1%; in [9], -97.7% (active); in experiment [10], 81.2%.
Regarding `CC(=O)c1ccc(Nc2nc(C(C)=O)c(C)s2)cc1`, the growth is 97.4% in experiment [1]; 100% in experiment [2]; 73.6% in experiment [3]; 97.5% in [4]; 100% in experiment [5]; 95.3% in [6]. In addition, the growth in experiment [7] is 99.9%; in experiment [8], 96.1%; in experiment [9], 99.9%; in [10], 103%.
With `CC(=O)OC[C@H]1OC(Sc2sc(C(=O)c3ccc(Br)cc3)c(N)c2-c2nc3ccccc3s2)[C@H](OC(C)=O)[C@@H](OC(C)=O)[C@H]1OC(C)=O` (stereo not given in full), the growth in experiment [1] was 99.7%; in [2], 106%; in experiment [3], 74.5%; in [4], 87.4%; in experiment [5] it was 96.2%; in experiment [6], 70.8%. Moreover, the growth is 36.3% in [7], 60.4% in [8], 96.8% in experiment [9] and 104% in experiment [10].
On to `CCCCn1c(=O)c(-c2cc(-c3ccc(Cl)cc3)nc(-c3ccc(Cl)cc3)c2)cc2ccc(Cl)cc21`, for which the growth is 105% in experiment [1]; 109% in [2]; 86.4% in experiment [3]; 96.1% in [4]; 101% in experiment [5]; 94.6% in experiment [6]. In addition, the growth in [7] was 104%; in [8] it was 95.4%; in [9], 98.1%; in experiment [10], 106%.
Regarding `CC[C@H](C)C(=O)O[C@H]1CCC=C2C=C[C@H](C)[C@H](CC[C@@H]3CC=CC(=O)O3)[C@H]21`, the growth in experiment [1] was 85.7%; in experiment [2] it was 67.7%; in [3] it was 68.9%; in [4], 83.5%; in experiment [5], 88.1%; in experiment [6], 61.6%. The growth is 77% in experiment [7], 82.3% in experiment [8], 53.3% in experiment [9] and 94.8% in experiment [10].
With `C(=N/Nc1ncnc2nc[nH]c12)/c1ccccn1`, the growth in experiment [1] is 35.4%; in [2], 58.8%; in experiment [3], 75.5%; in experiment [4], 53.8%; in experiment [5], 32.6%; in experiment [6], 31%. The growth in experiment [7] was 16.9%; in experiment [8] it was 27%; in [9], 19.1%; in experiment [10], 49.1%.
As for `CC1Cc2c(ncn3c(-c4ccc(F)cc4)nnc23)N(C)c2ccccc21` (stereo not given), the growth is 72% in experiment [1]; 18.3% in experiment [2]; -7.85% (active) in experiment [3]; 48.5% in [4]; 39.3% in [5]; 63% in experiment [6]. Also, the growth is 96.7% in experiment [7], 73.5% in experiment [8], 12.6% in experiment [9] and 85.4% in experiment [10].
Regarding `O=c1c2cccc(F)c2sc2c(NCCCNCCO)nc3ccccc3c12`, the growth is 11.4% in experiment [1]; -39.8% (active) in experiment [2]; 45.5% in experiment [3]; 44.1% in [4]; 38.8% in [5]; 38.3% in experiment [6]. Further, the growth in experiment [7] was 71.7%; in [8], 59.8%; in experiment [9], -86.6% (active); in experiment [10] it was 64.2%.
For the compound `COc1ccc(-c2nnc(COc3ccc(Cl)cc3Cl)o2)cc1OC`, the growth in experiment [1] is 49.5%; in experiment [2], 28.7%; in experiment [3], -42% (active); in experiment [4], 44.6%; in [5], 37.2%; in experiment [6], 43.7%. The growth in experiment [7] is 28.2%; in [8], 43.7%; in [9], 16.1%; in experiment [10] it was 67.2%.
Regarding `c1ccc2c(-c3nc(-c4c[nH]c5ccncc45)cs3)c[nH]c2c1`, the growth in experiment [1] was 6% (active); in experiment [2] it was 2.05% (active); in experiment [3], 57.6%; in experiment [4] it was 86.5%; in [5], -14.9% (active); in [6], 46.7%. For the same compound, the growth is 51.1% in [7], 87.1% in experiment [8], -76% (active) in experiment [9] and -89.8% (active) in [10].
Consider `NS(=O)(=O)c1ccc(-n2nc(-c3ccc(Cl)cc3)c3ccccc3c2=O)cc1`, for which the growth in experiment [1] is 94.5%; in [2] it was 97.1%; in experiment [3] it was 79.2%; in experiment [4], 85.6%; in experiment [5] it was 103%; in experiment [6] it was 75.3%. Besides, the growth in [7] was 90.3%; in [8], 89.2%; in experiment [9], 83.6%; in experiment [10], 117%.
Turning to `COc1cc(C(=O)N2N=C(c3ccc(S(C)(=O)=O)cc3)CC2c2ccco2)cc(OC)c1OC` (stereo not given), the growth was 39.4% in experiment [1]; 24.9% in [2]; 46.9% in experiment [3]; 75.9% in [4]; 57.7% in experiment [5]; 51% in experiment [6]. Further, the growth in experiment [7] is 39.8%; in [8], 29.3%; in [9], 50.5%; in [10], 89.2%.
As for `Cc1ccc(/C=C(\C#N)n2nc3cccc(F)c3n2)cc1`, the growth in experiment [1] is 82.6%; in [2] it was 114%; in [3], 74.7%; in experiment [4], 96.6%; in [5], 86.3%; in experiment [6] it was 102%. The growth in [7] was 89.9%; in [8], 83.7%; in experiment [9], 86.2%; in [10] it was 96.2%.
Take `CC([C@H]1CCC2C3CCC4C(=O)C(NC=O)=CC[C@]4(C)C3CC[C@@]21C)N(C)C` (stereo not given in full): the growth is -37.1% (active) in experiment [1]; -20.2% (active) in experiment [2]; 34.1% in experiment [3]; 76% in experiment [4]; 25.6% in experiment [5]; 27.4% in [6]. The growth in experiment [7] is -56% (active); in experiment [8] it was -39.7% (active); in [9] it was -37.2% (active); in experiment [10], -70.1% (active).
For `COc1cccc(OC)c1C(=O)N[C@@H]1C(=O)N2[C@@H]1SC(C)(C)[C@@H]2C(=O)O`, the growth in experiment [1] was 108%; in [2], 98.9%; in experiment [3], 98.9%; in experiment [4], 107%; in experiment [5], 106%; in experiment [6] it was 86.3%. Also, the growth in experiment [7] is 105%; in [8], 109%; in experiment [9] it was 100%; in experiment [10] it was 105%.
On to `CCOC(=O)Nc1ccc(-c2nc(-c3cccc(OC)c3)c(-c3ccnc(Br)c3)[nH]2)cc1`, for which the growth was 5.65% (active) in [1]; 25.7% in [2]; 32.6% in experiment [3]; 46.1% in [4]; 39% in [5]; 11.2% in [6]. The growth in experiment [7] was 25.7%; in [8] it was 21.2%; in experiment [9], 4.57% (active); in [10], 42%.
For the compound `COc1cccc(/C=C2\C=C(c3ccccc3)N(Cc3ccccc3)C2=O)c1`, the growth in experiment [1] was 38%; in experiment [2], 82.2%; in experiment [3], 51.4%; in experiment [4], 79.6%; in [5] it was 56.4%; in experiment [6] it was 33.9%. The growth was 34.8% in experiment [7], 38% in [8], 49.2% in experiment [9] and 79.9% in experiment [10].
